# PubChem BioAssay AID2514 (National Center for Advancing Translational Sciences (NCATS), 2010)
# Results filed as inconclusive are left out. The source made the active and inactive calls. The call rests on the fitted dose curve; in most records, active means well fitted activation curve with a large enough effect; inconclusive means small, poorly fitted or top-dose-only effect; inactive means no such curve, though single readings can be large or run the other way.
# Assay: Confirmation Concentration-Response Assay for Enhancers of SMN2 Splice Variant Expression for Probe SAR
# Settings: HEK293 SMN2 exon7 splicing luciferase reporter, luminescence
# Source text: NIH Chemical Genomics Center [NCGC] NIH Molecular Libraries Probe Production centers Network [MLPCN] MLPCN Grant: R03 MH084179-01 Assay Submitter (PI): Elliot Androphy NCGC Assay Overview: Spinal muscular atrophy (SMA) is caused by insufficient levels of the survival motor neuron protein SMN. The SMN locus on chromosome 5q13 contains two inverted copies of SMN called SMN1 and SMN2 which are 99% identical at the amino acid level. SMN1 is a fully functional protein and SMN2 skips exon 7 90% of the time. Skipping of exon 7 produces non-functional protein product. 10% of the SMN2 protein includes exon 7 and is fully functional. In the SMA disease state, mutations in the SMN1 locus are the cause of the disease state. Because only 10% of SMN2 is of the fully functional form, it is not sufficient to overcome the deficiency produced by the loss of the SMN1 product. A therapy that either increase the amount of SMN2 product made or to increase the inclusion of exon 7 has been proposed for the treatment of SMA. We have designed an assay to identify small molecules that can increase the amount of functional SMN2 product by appending a luciferase reporter gene after the native SMN2 gene, such that inclusion of exon 7 in the expressed product places the luciferase sequence in frame, thus generating functional luciferase enzyme. […]
smiles,measurement,value
Brc1ccc(-c2csc(N3CCCCC3)n2)cc1,Potency,13.7 µM (active)
